Inconclusive results are not listed. Entries that show only a call come without a potency. Active and inactive are the calls of the source. Calls follow the shape of the dose curve; as a rule, active = well fitted activation curve with a large enough effect; inconclusive = small, poorly fitted or top-dose-only effect; inactive = flat fitted curve, though single readings scatter.
assay: qHTS for Inhibitors of Cell Surface uPA Generation: FP59 Counterscreen for Cherry-picked Compounds; settings: FP59 anthrax toxin cytotoxicity counterscreen, cells; series mostly up to 115 µM

Row | Structure (SMILES) | Potency
1 | O=C(Nc1cccc(-c2nn[nH]n2)c1)c1ccc(Cl)s1 | inactive
2 | Cc1ccc(NC(=O)CC2OC(=O)c3ccccc32)cc1S(=O)(=O)N1CCOCC1 (stereo not drawn) | inactive
3 | CCOc1cc(C(=O)OCC(=O)c2cc(C)n(CC3CCCO3)c2C)ccc1OCC(=O)N1CCOCC1 (stereo not drawn) | inactive
4 | O=C(COC(=O)/C=C/c1cccc(F)c1)Nc1ccccc1 | inactive
5 | O=C(Cn1cnc2c(OCc3ccccc3)ncnc21)NCCCN1CCCC1=O | inactive
6 | Cc1cccn2c(CNCC(C)Oc3cccnc3)c(C(=O)N3CCOCC3)nc12 (stereo not drawn) | inactive
7 | O=C(COC(=O)c1cccc([N+](=O)[O-])c1)NNC(=O)c1cccs1 | inactive
8 | O=C(NCCCn1cccn1)C1CCC(=O)N(Cc2ccccc2F)C1 (stereo not drawn) | inactive
9 | O=C(NC1CC1)C1CCCN(C(=O)NC2CCCCC2)C1 (stereo not drawn) | inactive
10 | Cc1ccc(OCc2cc(C(=O)N(C)Cc3cc(C4CC4)n[nH]3)no2)cc1C | inactive
11 | Cc1noc(C)c1COc1ccc(C(=O)O)cc1 | inactive
12 | COc1ccc(OC)c(N2C(=O)CC(Cc3cc(C)cc(C)c3)C2=O)c1 (stereo not drawn) | inactive
13 | NC(=O)CC(NC(=O)Cc1cccc2ccccc12)c1ccc(N2CCN(c3ccc(F)cc3)CC2)c([N+](=O)[O-])c1 (stereo not drawn) | inactive
14 | CCOc1cc(N2CCOCC2)c(OCC)cc1NC(=O)c1[nH]c(C)c(C(C)=O)c1C | inactive
15 | O=[N+]([O-])c1ccc(C[n+]2cccc(O)c2)cc1 | inactive
16 | CC(C)C(NC(=O)Cc1ccccc1)C(=O)N1CCN(c2cccc(Cl)c2)CC1 (stereo not drawn) | inactive
17 | CC(C)NC(=O)CN1CCC(c2nc3ccccc3[nH]2)CC1 | inactive
18 | Cc1cc(C)n2nc(CNS(=O)(=O)c3ccc(F)c(C)c3)nc2n1 | inactive
19 | COc1cc(NC(=O)COC(=O)c2cc(S(=O)(=O)N3CCCCC3)ccc2Cl)c(C)cc1[N+](=O)[O-] | inactive
20 | COc1ccccc1NC(=O)Cn1nnc(-c2ccccc2NC(=O)c2cc3ccccc3oc2=O)n1 | inactive
21 | COc1ccc(NC(=O)/C(N=Nc2cc(S(=O)(=O)Nc3ccc(OC)cc3)ccc2OC)=C(\C)O)cc1 | inactive
22 | Cc1oc(-c2ccccc2F)nc1CS(=O)CC(=O)NCc1ccc(F)cc1 (stereo not drawn) | inactive
23 | COc1ccc(Nc2nc(-c3ccccc3)c(C(=O)Nc3cccnc3)s2)cc1 | inactive

— PubChem BioAssay AID720517 (National Center for Advancing Translational Sciences (NCATS), 2013)
